Experimental data: PubChem BioAssay AID1159580 (chemical genetic matrix, 2015)
Several values for one entry are separate records, joined by “and”; a condition that tells them apart may be missing. Identical values can stand only once. Hit rate of the full screen: of about 5,500 compounds, about 2,000 (36%) were called active. Another 18% or so got no clear call; they are omitted. No stated cut-off is given here; in the data, active means normalized growth mostly below about 0.91 (no sharp cut-off); inconclusive means no clear call, values can overlap the other calls; inactive means mostly above about 0.92. The list shows a part of the results.

Test: chemical genetic growth profiling, strain panel (AID 1159580);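 further: tested at 20 µM; growth read once vehicle control cultures reached saturation at 30 °C; 1 = growth at the plate median or of vehicle wells; lower values mean less growth of the strain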
Settings: growth OD

Measured: normalized growth

O=c1oc2ccccc2cc1[N+](=O)[O-]
active: S. cerevisiae deletion strains, locus YAL013W, strain DEP1, active compounds read low 0.0574 | S. cerevisiae deletion strains, locus YBR229C, strain ROT2, active compounds read low 0.0595 | S. cerevisiae deletion strains, locus YCL061C, strain MRC1, active compounds read low 0.0567 | S. cerevisiae deletion strains, locus YDL101C, strain DUN1, active compounds read low 0.0763 | S. cerevisiae deletion strains, locus YDL134C, strain PPH21, active compounds read low 0.049 | S. cerevisiae deletion strains, locus YDR150W, strain NUM1, active compounds read low 0.0585 | S. cerevisiae deletion strains, locus YEL061C, strain CIN8, active compounds read low 0.0579 | S. cerevisiae deletion strains, locus YGR052W, strain FMP48, active compounds read low 0.114 | S. cerevisiae deletion strains, locus YGR078C, strain PAC10, active compounds read low 0.0524 | S. cerevisiae deletion strains, locus YGR229C, strain SMI1, active compounds read low 0.0596 | S. cerevisiae deletion strains, locus YHR030C, strain SLT2, active compounds read low 0.0818 and 0.0892 | S. cerevisiae deletion strains, locus YHR079C, strain IRE1, active compounds read low 0.106 | S. cerevisiae deletion strains, locus YHR082C, strain KSP1, active compounds read low 0.105 | S. cerevisiae deletion strains, locus YHR087W, strain rtc3, active compounds read low 0.0624 | S. cerevisiae deletion strains, locus YJL095W, strain BCK1, active compounds read low 0.104 | S. cerevisiae deletion strains, locus YJR043C, strain POL32, active compounds read low 0.0547 | S. cerevisiae deletion strains, locus YJR066W, strain TOR1, active compounds read low 0.102 | S. cerevisiae deletion strains, locus YJR075W, strain HOC1, active compounds read low 0.0787 | S. cerevisiae deletion strains, locus YKL171W, strain NNK1, active compounds read low 0.106 | S. cerevisiae deletion strains, locus YKL190W, strain CNB1, active compounds read low 0.0491 | S. cerevisiae deletion strains, locus YKL203C, strain TOR2, active compounds read low 0.0901 | S. cerevisiae deletion strains, locus YLR039C, strain RIC1, active compounds read low 0.0723 | S. cerevisiae deletion strains, locus YLR058C, strain SHM2 (second series), active compounds read low 0.0528 | S. cerevisiae deletion strains, locus YLR085C, strain ARP6, active compounds read low 0.071 | S. cerevisiae deletion strains, locus YLR113W, strain HOG1, active compounds read low 0.137 | S. cerevisiae deletion strains, locus YLR262C, strain YPT6, active compounds read low 0.0758 | S. cerevisiae deletion strains, locus YML094W, strain GIM5, active compounds read low 0.0733 | S. cerevisiae deletion strains, locus YMR219W, strain ESC1, active compounds read low 0.0518 | S. cerevisiae deletion strains, locus YMR263W, strain SAP30, active compounds read low 0.0584 | S. cerevisiae deletion strains, locus YNL153C, strain GIM3, active compounds read low 0.057 | S. cerevisiae deletion strains, locus YNL183C, strain NPR1, active compounds read low 0.119 | S. cerevisiae deletion strains, locus YNL207W, strain RIO2, active compounds read low 0.0939 | S. cerevisiae deletion strains, locus YNL298W, strain CLA4 (second series), active compounds read low 0.0711 | S. cerevisiae deletion strains, locus YNL322C, strain KRE1, active compounds read low 0.0611 | S. cerevisiae deletion strains, locus YNR030W, strain Alg12, active compounds read low 0.0702 | S. cerevisiae deletion strains, locus YOL006C, strain TOP1, active compounds read low 0.0751 | S. cerevisiae deletion strains, locus YOR119C, strain RIO1, active compounds read low 0.0989 | S. cerevisiae deletion strains, locus YOR231W, strain MKK1, active compounds read low 0.106 | S. cerevisiae deletion strains, locus YPL055C, strain LGE1, active compounds read low 0.0749 | S. cerevisiae deletion strains, locus YPL241C, strain CIN2, active compounds read low 0.0745 | S. cerevisiae deletion strains, locus YPL256C, strain CLN2, active compounds read low 0.0976 | S. cerevisiae deletion strains, locus YPR135W, strain CTF4, active compounds read low 0.155 | S. cerevisiae strains, strain wild type, active compounds read low 0.0506
